Results from ChEMBL document CHEMBL1961873, “Compounds: GSK PKIS; Assays: Nanosyn kinase panel” (2012).

How the values were obtained:
[1] = biological target: Leukocyte tyrosine kinase receptor (Homo sapiens) (UniProt P29376); conditions: at 1 µM;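 further: each value is the mean inhibition of LTK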
[2] = biological target: Tyrosine-protein kinase Lyn (Homo sapiens) (UniProt P07948); conditions: at 0.1 µM
[3] = biological target: Tyrosine-protein kinase Lyn (Homo sapiens) (UniProt P07948); conditions: at 1 µM
[4] = biological target: Tyrosine-protein kinase Lyn (Homo sapiens) (UniProt P07948); conditions: at 0.1 µM; remark: listed apart in the source
[5] = biological target: Tyrosine-protein kinase Lyn (Homo sapiens) (UniProt P07948); conditions: at 1 µM; remark: listed apart in the source
[6] = biological target: T1, Tyrosine-protein kinase Mer (Homo sapiens) (UniProt Q12866); conditions: at 0.1 µM
T1 sequence (whole entry): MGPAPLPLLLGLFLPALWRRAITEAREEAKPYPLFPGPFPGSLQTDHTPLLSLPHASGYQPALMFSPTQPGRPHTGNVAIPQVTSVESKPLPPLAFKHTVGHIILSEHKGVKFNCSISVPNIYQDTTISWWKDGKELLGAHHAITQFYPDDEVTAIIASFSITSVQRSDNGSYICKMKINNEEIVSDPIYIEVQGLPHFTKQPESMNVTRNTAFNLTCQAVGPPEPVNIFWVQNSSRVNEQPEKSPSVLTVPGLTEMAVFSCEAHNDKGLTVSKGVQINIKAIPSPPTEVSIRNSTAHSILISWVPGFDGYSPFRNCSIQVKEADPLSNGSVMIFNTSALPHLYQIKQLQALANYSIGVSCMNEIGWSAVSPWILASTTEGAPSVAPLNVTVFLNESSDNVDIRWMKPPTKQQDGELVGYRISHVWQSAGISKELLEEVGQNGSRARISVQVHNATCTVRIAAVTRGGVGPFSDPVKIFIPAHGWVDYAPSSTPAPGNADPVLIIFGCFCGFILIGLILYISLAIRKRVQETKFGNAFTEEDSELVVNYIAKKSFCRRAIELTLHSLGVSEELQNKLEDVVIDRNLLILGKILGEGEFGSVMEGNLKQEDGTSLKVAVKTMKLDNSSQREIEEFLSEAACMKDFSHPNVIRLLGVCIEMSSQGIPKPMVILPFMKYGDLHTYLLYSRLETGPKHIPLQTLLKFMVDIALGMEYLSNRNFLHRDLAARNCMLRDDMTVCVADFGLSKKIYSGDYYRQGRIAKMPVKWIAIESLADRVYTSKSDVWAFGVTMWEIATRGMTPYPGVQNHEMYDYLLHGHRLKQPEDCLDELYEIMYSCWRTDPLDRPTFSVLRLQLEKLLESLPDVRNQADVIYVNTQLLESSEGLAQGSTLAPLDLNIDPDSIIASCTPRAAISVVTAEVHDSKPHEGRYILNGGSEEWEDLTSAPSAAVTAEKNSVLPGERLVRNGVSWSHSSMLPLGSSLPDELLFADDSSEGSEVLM

[7] = biological target: T1, Tyrosine-protein kinase Mer (Homo sapiens); conditions: at 1 µM
[8] = biological target: Hepatocyte growth factor receptor (Homo sapiens) (UniProt P08581); conditions: at 0.1 µM
[9] = biological target: Hepatocyte growth factor receptor (Homo sapiens) (UniProt P08581); conditions: at 1 µM
[10] = biological target: T2, Muscle, skeletal receptor tyrosine-protein kinase (Homo sapiens) (UniProt O15146); conditions: at 0.1 µM
T2 sequence (whole entry): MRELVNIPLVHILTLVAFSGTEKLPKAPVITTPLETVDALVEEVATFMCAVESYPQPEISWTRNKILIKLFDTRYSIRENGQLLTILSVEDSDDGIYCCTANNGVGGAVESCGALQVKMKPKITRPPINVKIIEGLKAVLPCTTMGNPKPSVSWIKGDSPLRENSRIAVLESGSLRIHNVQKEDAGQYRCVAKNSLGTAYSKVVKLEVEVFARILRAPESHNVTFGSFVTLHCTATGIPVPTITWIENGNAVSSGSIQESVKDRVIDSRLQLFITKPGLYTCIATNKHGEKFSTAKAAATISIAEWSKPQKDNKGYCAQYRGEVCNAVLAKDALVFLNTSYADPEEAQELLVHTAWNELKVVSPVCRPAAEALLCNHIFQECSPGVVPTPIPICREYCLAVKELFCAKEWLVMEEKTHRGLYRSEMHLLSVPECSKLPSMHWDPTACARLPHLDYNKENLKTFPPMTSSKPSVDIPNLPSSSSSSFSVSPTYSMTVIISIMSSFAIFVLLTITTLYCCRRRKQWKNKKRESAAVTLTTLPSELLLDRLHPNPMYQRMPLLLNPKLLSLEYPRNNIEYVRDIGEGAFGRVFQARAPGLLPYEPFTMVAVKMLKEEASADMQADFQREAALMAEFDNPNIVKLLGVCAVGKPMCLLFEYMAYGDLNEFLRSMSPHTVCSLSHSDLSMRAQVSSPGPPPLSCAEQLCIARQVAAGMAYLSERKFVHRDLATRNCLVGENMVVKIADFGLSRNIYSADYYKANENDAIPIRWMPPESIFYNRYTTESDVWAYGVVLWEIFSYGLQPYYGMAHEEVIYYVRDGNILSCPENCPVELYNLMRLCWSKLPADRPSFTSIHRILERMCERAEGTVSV

[11] = biological target: T2, Muscle, skeletal receptor tyrosine-protein kinase (Homo sapiens); conditions: at 1 µM
[12] = biological target: Platelet-derived growth factor receptor alpha (Homo sapiens) (UniProt P16234); conditions: at 0.1 µM
[13] = biological target: Platelet-derived growth factor receptor alpha (Homo sapiens) (UniProt P16234); conditions: at 1 µM
[14] = tested on: Platelet-derived growth factor receptor alpha (Homo sapiens), P16234 [D842V]; conditions: at 0.1 µM
[15] = tested on: Platelet-derived growth factor receptor alpha (Homo sapiens), P16234 [D842V]; conditions: at 1 µM
[16] = tested on: Platelet-derived growth factor receptor alpha (Homo sapiens), P16234 [T674I]; conditions: at 0.1 µM
[17] = tested on: Platelet-derived growth factor receptor alpha (Homo sapiens), P16234 [T674I]; conditions: at 1 µM
[18] = tested on: Platelet-derived growth factor receptor alpha (Homo sapiens), P16234 [V561D]; conditions: at 0.1 µM
[19] = tested on: Platelet-derived growth factor receptor alpha (Homo sapiens), P16234 [V561D]; conditions: at 1 µM
[20] = biological target: Platelet-derived growth factor receptor beta (Homo sapiens) (UniProt P09619); conditions: at 0.1 µM;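 further: reported value is the mean percent inhibition of the kinase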

Sequence of Platelet-derived growth factor receptor alpha (Homo sapiens), P16234 [V561D] (P16234 whole entry V561D): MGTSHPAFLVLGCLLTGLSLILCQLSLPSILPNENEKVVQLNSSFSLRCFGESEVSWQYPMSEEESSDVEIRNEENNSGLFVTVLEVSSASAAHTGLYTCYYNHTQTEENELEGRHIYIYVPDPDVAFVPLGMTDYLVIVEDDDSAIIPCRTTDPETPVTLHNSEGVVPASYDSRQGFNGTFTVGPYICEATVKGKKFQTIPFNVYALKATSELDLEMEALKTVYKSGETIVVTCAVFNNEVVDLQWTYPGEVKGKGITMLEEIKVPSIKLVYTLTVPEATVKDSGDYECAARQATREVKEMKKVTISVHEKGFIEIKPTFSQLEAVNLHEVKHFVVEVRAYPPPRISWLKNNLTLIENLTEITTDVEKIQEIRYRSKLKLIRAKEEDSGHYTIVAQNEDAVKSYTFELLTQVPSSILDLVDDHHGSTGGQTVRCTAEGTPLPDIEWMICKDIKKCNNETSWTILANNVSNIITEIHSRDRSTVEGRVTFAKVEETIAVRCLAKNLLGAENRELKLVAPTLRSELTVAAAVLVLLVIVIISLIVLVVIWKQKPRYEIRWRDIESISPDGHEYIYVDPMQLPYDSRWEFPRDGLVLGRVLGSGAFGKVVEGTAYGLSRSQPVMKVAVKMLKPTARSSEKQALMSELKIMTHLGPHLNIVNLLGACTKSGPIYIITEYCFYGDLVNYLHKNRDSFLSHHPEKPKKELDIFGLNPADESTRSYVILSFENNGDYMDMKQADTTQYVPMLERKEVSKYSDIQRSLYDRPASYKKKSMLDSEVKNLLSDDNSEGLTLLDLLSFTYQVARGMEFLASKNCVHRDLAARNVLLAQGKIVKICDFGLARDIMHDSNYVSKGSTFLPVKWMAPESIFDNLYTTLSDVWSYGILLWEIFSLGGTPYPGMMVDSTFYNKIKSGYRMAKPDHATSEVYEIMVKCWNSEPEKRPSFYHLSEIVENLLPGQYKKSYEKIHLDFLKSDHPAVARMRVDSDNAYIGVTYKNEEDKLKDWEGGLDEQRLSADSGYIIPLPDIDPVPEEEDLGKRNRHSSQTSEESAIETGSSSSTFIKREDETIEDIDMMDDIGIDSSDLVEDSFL
Sequence of Platelet-derived growth factor receptor alpha (Homo sapiens) (P16234 whole entry): as the sequence (P16234 whole entry V561D) above, with D561V counted along it
Sequence of Hepatocyte growth factor receptor (Homo sapiens) (P08581 whole entry): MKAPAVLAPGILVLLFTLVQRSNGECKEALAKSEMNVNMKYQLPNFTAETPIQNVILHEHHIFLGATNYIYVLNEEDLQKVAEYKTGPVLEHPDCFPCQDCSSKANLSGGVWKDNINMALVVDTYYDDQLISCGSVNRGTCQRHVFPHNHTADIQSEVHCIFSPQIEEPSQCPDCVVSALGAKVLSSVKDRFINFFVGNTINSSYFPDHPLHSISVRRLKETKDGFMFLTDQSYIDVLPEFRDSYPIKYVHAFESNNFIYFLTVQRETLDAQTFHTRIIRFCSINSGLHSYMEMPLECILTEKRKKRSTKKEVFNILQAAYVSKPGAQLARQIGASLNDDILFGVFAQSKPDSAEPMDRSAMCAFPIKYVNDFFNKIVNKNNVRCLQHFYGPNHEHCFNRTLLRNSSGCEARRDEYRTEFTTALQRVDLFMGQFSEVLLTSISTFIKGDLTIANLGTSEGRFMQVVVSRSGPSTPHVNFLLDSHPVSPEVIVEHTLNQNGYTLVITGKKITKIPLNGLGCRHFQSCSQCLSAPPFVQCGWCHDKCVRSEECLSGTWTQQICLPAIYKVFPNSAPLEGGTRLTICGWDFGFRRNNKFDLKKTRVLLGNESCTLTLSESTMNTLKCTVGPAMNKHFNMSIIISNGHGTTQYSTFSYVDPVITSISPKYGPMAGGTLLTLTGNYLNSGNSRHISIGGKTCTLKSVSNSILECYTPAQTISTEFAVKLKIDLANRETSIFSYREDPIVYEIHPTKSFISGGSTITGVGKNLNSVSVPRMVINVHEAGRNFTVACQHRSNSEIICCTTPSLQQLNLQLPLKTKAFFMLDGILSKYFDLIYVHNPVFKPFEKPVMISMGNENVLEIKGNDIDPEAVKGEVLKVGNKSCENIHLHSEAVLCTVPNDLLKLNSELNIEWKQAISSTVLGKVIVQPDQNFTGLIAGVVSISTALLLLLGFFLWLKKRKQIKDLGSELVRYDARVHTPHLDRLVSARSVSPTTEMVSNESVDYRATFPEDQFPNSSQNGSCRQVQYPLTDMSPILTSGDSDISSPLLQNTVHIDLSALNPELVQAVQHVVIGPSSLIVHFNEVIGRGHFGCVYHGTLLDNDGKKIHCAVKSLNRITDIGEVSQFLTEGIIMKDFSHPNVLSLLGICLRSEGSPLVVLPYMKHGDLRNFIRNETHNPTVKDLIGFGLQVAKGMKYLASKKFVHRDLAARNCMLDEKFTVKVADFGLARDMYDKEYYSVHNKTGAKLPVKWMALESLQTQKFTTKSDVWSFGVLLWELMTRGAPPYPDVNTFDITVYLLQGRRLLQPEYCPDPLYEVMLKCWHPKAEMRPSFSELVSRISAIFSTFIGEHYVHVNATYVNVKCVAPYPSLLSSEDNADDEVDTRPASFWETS
Sequence of Leukocyte tyrosine kinase receptor (Homo sapiens) (P29376 whole entry): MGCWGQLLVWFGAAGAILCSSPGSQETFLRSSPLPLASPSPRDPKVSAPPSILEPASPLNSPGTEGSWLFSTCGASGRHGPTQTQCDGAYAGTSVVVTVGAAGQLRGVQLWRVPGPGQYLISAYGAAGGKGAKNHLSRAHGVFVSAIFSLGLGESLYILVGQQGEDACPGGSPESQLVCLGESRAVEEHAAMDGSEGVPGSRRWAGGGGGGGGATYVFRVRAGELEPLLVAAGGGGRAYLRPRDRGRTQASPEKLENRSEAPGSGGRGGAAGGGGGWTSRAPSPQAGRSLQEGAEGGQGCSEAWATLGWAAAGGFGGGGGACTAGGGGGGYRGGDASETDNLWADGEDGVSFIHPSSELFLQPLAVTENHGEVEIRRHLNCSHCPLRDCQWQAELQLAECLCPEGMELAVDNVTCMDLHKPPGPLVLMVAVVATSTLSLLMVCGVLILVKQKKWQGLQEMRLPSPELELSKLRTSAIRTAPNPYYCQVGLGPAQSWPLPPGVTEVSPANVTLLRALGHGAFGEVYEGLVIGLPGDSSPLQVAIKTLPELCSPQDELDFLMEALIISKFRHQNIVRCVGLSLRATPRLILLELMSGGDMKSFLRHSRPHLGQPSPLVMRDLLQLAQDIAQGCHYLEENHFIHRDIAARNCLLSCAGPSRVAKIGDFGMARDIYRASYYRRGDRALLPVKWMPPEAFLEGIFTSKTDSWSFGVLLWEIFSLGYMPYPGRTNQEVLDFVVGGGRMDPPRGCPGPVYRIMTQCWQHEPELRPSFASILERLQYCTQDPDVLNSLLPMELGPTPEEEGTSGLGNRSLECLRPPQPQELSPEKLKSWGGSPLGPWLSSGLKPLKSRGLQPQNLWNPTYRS
Sequence of Tyrosine-protein kinase Lyn (Homo sapiens) (P07948 2-512 limits assumed): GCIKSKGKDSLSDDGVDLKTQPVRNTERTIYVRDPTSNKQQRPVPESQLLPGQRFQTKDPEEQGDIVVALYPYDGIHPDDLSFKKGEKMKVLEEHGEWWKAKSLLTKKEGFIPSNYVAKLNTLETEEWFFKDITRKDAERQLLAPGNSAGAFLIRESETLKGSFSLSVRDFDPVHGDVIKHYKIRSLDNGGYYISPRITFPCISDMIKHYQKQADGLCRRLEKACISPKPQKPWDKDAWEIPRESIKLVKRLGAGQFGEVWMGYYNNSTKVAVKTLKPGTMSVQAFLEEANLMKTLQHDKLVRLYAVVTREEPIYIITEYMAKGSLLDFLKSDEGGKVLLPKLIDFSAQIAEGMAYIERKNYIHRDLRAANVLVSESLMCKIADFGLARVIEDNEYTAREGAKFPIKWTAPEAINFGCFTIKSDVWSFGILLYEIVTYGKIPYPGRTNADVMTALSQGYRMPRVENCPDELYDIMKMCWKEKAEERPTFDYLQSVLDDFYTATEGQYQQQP

Structure (SMILES)	inhibition [1]	inhibition [2]	inhibition [3]	inhibition [4]	inhibition [5]	inhibition [6]	inhibition [7]	inhibition [8]	inhibition [9]	inhibition [10]	inhibition [11]	inhibition [12]	inhibition [13]	inhibition [14]	inhibition [15]	inhibition [16]	inhibition [17]	inhibition [18]	inhibition [19]	inhibition [20]
O=C1Nc2ccc(I)cc2C1=Cc1cc(Br)c(O)c(Br)c1	9.99%	4.2%	7.49%	2.6%	4.55%	2.32%	2.36%	1.23%	4.15%	1.59%	6.35%	2.96%	9.37%	2.93%	3.36%	2.82%	5.91%	3.34%	7.24%	0.08%
O=C(Nc1n[nH]c2nc(-c3ccc(O)cc3)c(Br)cc12)C1CC1	91.6%	9.57%	16.2%	6.94%	13%	1.7%	8.16%	4.98%	10.9%	4.48%	14%	25.9%	67.1%	12.8%	55.5%	7.49%	24.4%	19.7%	64.6%	12%
C#Cc1cccc(Nc2ncnc3ccc(OCCCCNCCS(C)(=O)=O)cc23)c1	28.5%	7.93%	26.9%	5.05%	21.8%	2%	5.14%	3.29%	8.4%	1.86%	2.93%	16.4%	30.4%	6.83%	11.5%	8.07%	25.4%	5.37%	10.6%	9.53%
CCS(=O)(=O)c1ccc(OC)c(Nc2ncc(-c3cccc(-c4ccccc4F)c3)o2)c1	4.54%	14.8%	62.5%	10.6%	55.8%	0.82%	3%	2.87%	3.52%	2.39%	5.48%	10.8%	49.7%	6.19%	32.1%	3.61%	6.31%	18.5%	60.4%	17.1%
c1ccc(Oc2ccc(Nc3ncc(-c4ccccc4)o3)cc2)cc1	1.13%	3.36%	2.98%	1.38%	2.09%	0.19%	0.42%	1.79%	7.6%	1.27%	2.81%	7.17%	11.5%	4.48%	3.18%	4.06%	10%	7.31%	19.6%	3.82%
Cc1nnc(-c2ccc(C)c(-c3ccc(C(=O)NCc4ccc(Cl)cc4)cc3)c2)o1	4.02%	3.85%	8.64%	2.14%	4.87%	2.04%	1.93%	4.09%	6.08%	2.38%	0.1%	4.51%	8.84%	3.25%	2.53%	6.19%	6%	1.34%	2%	1.36%
